In the library only some 2.6% were active in any assay of this set; here they are far more common.
KKLEB tox – CF airway cell cytotoxicity counter-screen; activity change (cytotoxicity), % at 5 µM; 360,000 compounds, 0.36% hits; KKLEB CF airway cells viability, ATPlite luminescence, overnight; active compounds read low; cells stimulated with P. aeruginosa culture filtrate;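 active = corrected activity change at or below -50% at 5 µM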
Peg3 promoter – inhibitors of Peg3 promoter | HeLa PEG-Prom luciferase reporter, luminescence, overnight | inhibition, % at 20 µM | 360,000 compounds, 1.7% hits | AID 588405;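 active = inhibition of at least 50% at 20 µM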
Shn3 inh set2 – reduces Shn3 3'UTR luciferase signal in osteoblasts; Clone20 osteoblast Shn3 3'UTR firefly luciferase, 24 h; inhibition, % at 12.5 µM; 360,000 compounds, 0.52% hits; AID 588674;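 active = mean inhibition of at least 75% with every replicate also reaching 75%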;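 note: 0% = median of neutral control wells and 100% = pilot-screen positive control compound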
CF NFkB inh – inhibitors of cystic fibrosis induced NF-kB | KKLEB NF-kB-GFP reporter, PAF-induced, GFP fluorescence overnight | inhibition, % at 5 µM | 360,000 compounds, 0.86% hits | AID 588850;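 active = at least 50% inhibition at 5 µM, scaled per plate between neutral and stimulator controls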;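 note: PAF is a Pseudomonas aeruginosa culture filtrate used as stimulus; plate controls were PAF-stimulated DMSO wells for no effect and unstimulated DMSO wells for full effect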
HIF-2a inh – inhibitors of HIF-2a; 786-0 RCC cells HIF-2a reporter, luciferase luminescence, overnight; inhibition, % at 18.8 µM; 360,000 compounds, 0.72% hits; AID 624352;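 active = inhibition of the luminescence signal of 40% or more relative to plate controls, in a single-dose primary screen at 18.75 µM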
Mdm2 MdmX conf – confirmation of inhibitors of human Mdm2/MdmX interaction, set 2. shares compounds with HIF-2a inh. SaOS-2 split-luciferase Mdm2/MdmX complementation, luminescence. inhibition, % at 8 µM. 740 compounds, 99% hits;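 active = mean inhibition of the luminescence signal across two replicates at or above 26 percent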
Target sequence (O15151 whole entry, looked up): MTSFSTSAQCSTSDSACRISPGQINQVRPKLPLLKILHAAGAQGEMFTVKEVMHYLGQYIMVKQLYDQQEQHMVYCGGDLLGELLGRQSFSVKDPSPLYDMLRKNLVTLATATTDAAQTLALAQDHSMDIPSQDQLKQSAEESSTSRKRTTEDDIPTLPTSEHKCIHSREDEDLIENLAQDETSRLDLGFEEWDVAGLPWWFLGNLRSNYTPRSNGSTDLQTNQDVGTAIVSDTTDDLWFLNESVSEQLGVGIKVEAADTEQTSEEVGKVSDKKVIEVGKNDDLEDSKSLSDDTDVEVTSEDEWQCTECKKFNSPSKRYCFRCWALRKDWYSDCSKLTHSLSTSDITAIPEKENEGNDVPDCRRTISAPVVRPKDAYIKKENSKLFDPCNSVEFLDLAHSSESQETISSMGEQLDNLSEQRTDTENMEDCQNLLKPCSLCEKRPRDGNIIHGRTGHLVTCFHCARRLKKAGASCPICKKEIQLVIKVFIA
Target sequence (Q00987 whole entry, looked up): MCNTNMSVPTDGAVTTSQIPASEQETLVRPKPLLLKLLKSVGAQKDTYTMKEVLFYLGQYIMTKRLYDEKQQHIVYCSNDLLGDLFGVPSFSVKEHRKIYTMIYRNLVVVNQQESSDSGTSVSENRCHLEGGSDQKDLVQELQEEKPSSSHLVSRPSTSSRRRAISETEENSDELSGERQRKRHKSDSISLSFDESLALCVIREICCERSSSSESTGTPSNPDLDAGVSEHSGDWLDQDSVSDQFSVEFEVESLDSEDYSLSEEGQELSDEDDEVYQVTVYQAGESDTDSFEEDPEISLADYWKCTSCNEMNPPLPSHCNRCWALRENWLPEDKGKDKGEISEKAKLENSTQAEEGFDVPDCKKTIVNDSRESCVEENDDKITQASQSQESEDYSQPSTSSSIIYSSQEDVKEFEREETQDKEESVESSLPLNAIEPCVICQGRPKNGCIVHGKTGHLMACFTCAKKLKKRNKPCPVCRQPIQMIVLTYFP
HIF-2a conf – HIF-2a inhibition, single concentration confirmation; shares compounds with HIF-2a inh; 786-0 RCC cells, HIF-2a luciferase reporter luminescence, overnight; inhibition, % at 18.8 µM; 1,800 compounds, 56% hits; AID 651580;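 active = mean inhibition across four replicates of at least 40 percent at the single tested concentration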
HIF-1a cs – HIF-1a inhibition counter-screen for HIF-2a hits. shares compounds with HIF-2a inh. MiaPaCa-2 HIF-1a luciferase reporter, desferoxamine, overnight. inhibition, % at 18.8 µM. 1,800 compounds, 72% hits;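 active = mean inhibition of the reporter signal across four replicates at the single tested dose of 50% or more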
The depositor's hits bear a star; · = not tested or not shown; ! = repeats disagree.

SMILES	KKLEB tox	Peg3 promoter	Shn3 inh set2	CF NFkB inh	HIF-2a inh	HIF-2a conf	HIF-1a cs	others
COc1ccc(C(=O)/C=C/C(=O)N(CC(=O)NC2CCCCC2)Cc2ccc(F)cc2)c(O)c1	-41.9	102.0*	14.5	36.6	63.8*	58.4*	105.1*
COc1cccc(NC(=O)CSc2nc3c([nH]c4ccccc43)c(=O)n2C)c1	-16.6	58.9*	14.6	2.3	51.4*	0.0	25.7
Cc1ccc(C(C)C)c(OCc2nn(CC(=O)c3ccc(Cl)cc3)c3[n+]2CCCCC3)c1	-25.2	112.1*	48.6	41.1	49.4*	15.9	106.5*
CN1CCN(c2ccc(NC(=O)c3ccc([N+](=O)[O-])o3)cc2Cl)CC1	0.0	100.1*	89.7*	80.3*	57.4*	55.8*	58.8*
O=C(Nc1ccc(Cl)cc1)c1nc[nH]c1C(=O)NCCN(CCNC(=O)c1[nH]cnc1C(=O)Nc1ccc(Cl)cc1)CCNC(=O)c1[nH]cnc1C(=O)Nc1ccc(Cl)cc1	-55.6*	100.9*	9.6	70.9*	-41.7	·	·	Mdm2 MdmX conf=100.2*
Cc1ccc(NC(=O)CSc2nc3ccccc3c(=O)n2CCCN2CCCCC2)cc1Cl	-23.0	114.1*	20.6	14.9	4.5	·	·	Mdm2 MdmX conf=103.2*
COc1ccc(S(=O)(=O)Nc2ccc(F)cc2)cc1N(C)S(=O)(=O)c1ccc(Cl)cc1	3.6	22.9	42.3	19.6	-3.3	·	·
O=Cc1nccc2ccccc12	12.0	5.3	-2.6	27.5	-3.7	·	·
O=C(O)c1ccc(N/N=C/c2c[nH]c3ccccc23)cc1	-0.9	67.2*	31.0	15.8	51.5*	78.2*	59.9*
Cc1nc(Nc2ccc3c(c2)OCCO3)c2oc3ccccc3c2n1	0.5	-15.6	-13.0	-1.2	-26.1	·	·
O=C(Nc1cccc(Cl)c1)Nc1nnc(-c2ccncc2)s1	-57.7*	29.5	34.8	72.8*	-14.2	·	·	Mdm2 MdmX conf=102.0*
COc1ccc(-c2csc3ncnc(NCCCO)c23)cc1	-5.3	30.1	9.6	49.1	41.0*	8.6	45.7
O=C(NC1CCCCCC1)c1ccc([N+](=O)[O-])s1	-3.6	-80.2	-6.3	16.3	60.0*	74.1*	77.2*
CCN1/C(=C/c2ccc3ccccc3[n+]2CCCS(=O)(=O)[O-])C=Cc2cc(C)ccc21	-5.6	11.3	11.8	-6.7	9.0	·	·
CS(=O)(=O)c1nc(-c2ccc(Br)cc2)cc(-c2ccccc2)c1C#N	-66.2*	112.6*	98.2*	80.5*	97.2*	20.3	100.4*	Mdm2 MdmX conf=103.2*
COc1ccc(/C=N/NC(=O)c2cccc([N+](=O)[O-])c2)c2ccccc12	-19.7	21.3	19.5	30.6	57.5*	1.2	23.6
O=C(Nc1cccc(S(=O)(=O)N2CCCCC2)c1)c1ccc([N+](=O)[O-])o1	-13.9	53.3*	69.5	88.4*	64.0*	34.0	104.2*
Cc1ccccc1C(=O)N1CCC(C(=O)N2CCN(c3ncccn3)CC2)CC1	4.1	4.3	6.9	8.9	5.5	·	·
Nc1ccc(-c2nc3c(Cl)cc(N)cc3[nH]2)cc1	-3.5	12.2	68.4	-5.4	88.0*	95.7*	84.8*
CCOc1cc(/C=C\[N+](=O)[O-])ccc1OCC(=O)N1CCOCC1	9.7	78.1*	-4.7	-23.5	82.6*	88.3*	84.9*
CC1CN(C(=O)c2ccc(NS(=O)(=O)c3cccc(Cl)c3)cc2)CC(C)O1 (stereo unspecified)	-3.0	8.3	5.1	8.0	5.2	·	·
CC(C)Cn1cnc2c(c(-c3ccccc3)c(-c3ccccc3)n2Cc2ccco2)c1=N	-15.0	104.3*	2.5	13.1	58.1*	15.5	102.2*
CC(CCc1ccccc1)NC(=O)CN1CCSc2ccccc21 (stereo unspecified)	-1.7	15.7	-16.5	-5.9	-0.6	·	·
C=C1C(=O)OC2C1CCC(C)=C1C(=O)C3OC3(C)C12 (stereo unspecified)	-85.2*	106.5*	98.0*	85.6*	91.6*	97.1*	101.3*
[O-]/C(=C(\C(=S)Nc1cccc2ccccc12)[n+]1cccc(CO)c1)c1ccc(Cl)s1	0.4	16.0	12.4	-2.0	2.5	·	·
SMILES	KKLEB tox	Peg3 promoter	Shn3 inh set2	CF NFkB inh	HIF-2a inh	HIF-2a conf	HIF-1a cs	others
CC(=O)Nc1ccc(-c2ccnc3c2CC(C)(C(=O)Nc2cccc(Oc4ccccc4)c2)O3)cc1 (stereo unspecified)	-13.1	8.1	21.9	21.6	26.4	·	·
CCc1cccc(NC(=O)c2ccc3c(=O)n4c(nc3c2)CCCCC4)c1	-4.9	-168.7	-37.4	-5.1	-237.1	·	·
COc1cc(C2c3cc4c(cc3OC(NNC(N)=S)C2C)OCO4)cc(OC)c1OC (stereo unspecified)	-22.0	-9.8	-21.7	43.8	20.8	·	·
CCOc1ccc(NC(=O)CSc2nnc(C3CC3)n2C)cc1S(=O)(=O)N1CCCCC1	14.0	1.7	14.7	-5.3	6.1	·	·
CC1=C(CO)C(=O)OC([C@@H](C)C2CC[C@H]3C4C[C@H]5O[C@]56[C@@H](O)C=CC(=O)[C@]6(C)C4CC[C@]23C)C1 (stereo partly specified)	-3.1	109.4*	97.9*	84.6*	94.2*	97.1*	107.0*
Cn1nnnc1Sc1ncnc2scc(-c3ccc(Br)cc3)c12	-92.1*	102.8*	96.0*	86.0*	93.5*	99.6*	105.8*	Mdm2 MdmX conf=103.2*
O=C(CCc1nc2ccccc2c(=O)[nH]1)N1CCN(S(=O)(=O)c2ccccc2Br)CC1	-12.1	7.3	-2.1	25.2	47.6*	22.7	89.3*
COc1ccc(C)cc1N1C(=N)/C(=C2/Nc3ccccc3S2)C(c2ccccc2)C1=O (stereo unspecified)	-0.3	90.6*	52.7	-6.3	83.0*	-11.1	88.2*
CC(C)Cc1cc(C(=O)N2CCC(N3CCC(C(=O)NC4CC4)CC3)CC2)n[nH]1	2.2	34.7	-6.2	2.3	-4.0	·	·
c1cncc(-c2ccc3ncnc(NCc4cccs4)c3c2)c1	-10.7	10.7	14.9	6.8	16.6	·	·
CCN(CC)CCNC(=O)c1cc2c(-c3ccc(Cl)cc3)nn(C)c2s1	-13.0	88.4*	-13.0	-40.9	58.5*	15.0	88.5*
O=C(O)c1cc(NC(=O)c2ccc(Cl)c([N+](=O)[O-])c2)cc(C(=O)O)c1	13.0	11.1	2.8	-7.3	12.8	·	·
COc1ccc(CNC[C@@H](CCCCN(C)Cc2ccc(OC)cc2)N2C[C@H](c3ccccc3)N(CCc3ccc(Cl)c(Cl)c3)C(=O)C2=O)cc1	-95.2*	97.5*	94.9*	62.1*	96.7*	·	·	Mdm2 MdmX conf=103.5*
